Test results taken from PubChem BioAssay AID504652 (National Center for Advancing Translational Sciences (NCATS), 2011).
About 11,000 (3.1%) of roughly 360,000 compounds were called active. The sample holds actives, similar compounds and a random draw of the others, so the mix is not that of the screen. Unmarked numbers belong to inactive results. Cut-off read from the data, not from the text of the source: active = activity change below about -30%; inactive = the rest.
% is set by controls: 0 for no effect and ±100 for the full control effect.

The compounds below were run against D(1A) dopamine receptor (Homo sapiens) (UniProt P21728) (assay: Antagonist of Human D 1 Dopamine Receptor: qHTS). Details: HEK293 TREx D1 cells, calcium flux, dopamine EC80; at 10 µM; active compounds read low.
D(1A) dopamine receptor (Homo sapiens), sequence (P21728 whole entry, looked up): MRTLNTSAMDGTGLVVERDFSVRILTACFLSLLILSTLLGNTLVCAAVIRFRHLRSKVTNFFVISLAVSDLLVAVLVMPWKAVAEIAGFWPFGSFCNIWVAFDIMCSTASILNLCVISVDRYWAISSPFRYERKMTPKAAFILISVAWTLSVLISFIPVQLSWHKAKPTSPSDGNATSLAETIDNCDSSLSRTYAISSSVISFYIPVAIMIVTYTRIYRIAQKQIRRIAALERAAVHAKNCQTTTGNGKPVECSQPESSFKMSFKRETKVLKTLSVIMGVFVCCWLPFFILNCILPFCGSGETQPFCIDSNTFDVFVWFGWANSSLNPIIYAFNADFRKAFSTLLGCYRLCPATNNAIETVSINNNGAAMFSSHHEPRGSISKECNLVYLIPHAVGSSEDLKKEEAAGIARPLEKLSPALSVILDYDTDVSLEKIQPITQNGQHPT
Description: Dopamine receptors (DARs) are involved in the etiology and/or therapy of a number of neuropsychiatric and endocrine disorders. For instance, all receptor-based antiparkinsonian drugs work via stimulating the […] DAR subtype whereas all FDA-approved antipsychotic agents are antagonists of this receptor. […] There are three different types of allosteric modulators that we are seeking, two of which will stimulate or augment receptor signaling, allosteric agonists and potentiators, while the third, allosteric antagonists, will attenuate receptor signaling. The present primary screening assay measures compound antagonism after an EC80 addition of dopamine by tracking calcium flux in a […], inducible Hek293 Trex D1 cell line. NIH Chemical Genomics Center [NCGC] NIH Molecular Libraries Probe Centers Network [MLPCN] MLPCN Grant: NS064831-01 Assay Submitter (PI): David Sibley
Freshly passaged cells are plated in 1536 well black, clear bottom plates at a density of 4000 cells/well in 3 ul of complete media containing 1x tetracycline inducer. After an overnight incubation at 30 C in 5% CO2, cells are loaded with 2 ul of the no wash Calcium Assay Kit (ABD Bioquest) and incubated at room temperature for 30 to 90 minutes. Agonist read: A 10 cycle (1 second/cycle) baseline measurement is taken and then the FDSS online 1536 pintool delivers 23 nl of compound library (as well as dopamine controls) to the plate. The plate is measured for kinetically at 1 cycle/sec for 180 seconds. Following the 180 second read, 1 ul of an EC80 (negative modulation assay) is delivered by an onboard pipette head. Measurements are taken kinetically for an additional 180 seconds.
In the case of `CN1CCN(C(=S)SCC(=O)Nc2ccc(Cl)cc2C(=O)c2ccccc2)CC1`, the activity change, negative = inhibition was -39.4% (active). `O=C(NC(=S)N1C[C@H]2C[C@H](C1)c1cccc(=O)n1C2)c1ccc(F)cc1` was tested, and the activity change, negative = inhibition was -0.512%. Work on `COC(=O)C1=C(c2ccc(F)cc2F)C[C@@H]2CC[C@H]1N2C(=O)NC1CC1` yielded an activity change, negative = inhibition of 25.8%. `COc1c(O)ccc2c1-c1c3c(cc4c1C(C2)N(C)CC4)OCO3` (configuration not stated) was tested, and the activity change, negative = inhibition was -68% (active). `CNC(=O)N(C)c1nnc(C(C)(C)C)s1` gave an activity change, negative = inhibition of 9.77%. For `CN1CCN(C(=O)COc2ccc(C(C)(C)C)cc2Br)CC1`, the activity change, negative = inhibition was -15.7%. Work on `CCOP(=O)(OCC)C(NC(=O)NC)C(N)=O` (configuration not stated) yielded an activity change, negative = inhibition of 4.22%. `O=c1[nH]c(=S)n(C2CC2)c(O)c1/C=N/N1CCOCC1` gave an activity change, negative = inhibition of -3.33%. Compound `CCc1ccc(OCC(=O)N2CCN(CC(=O)Nc3ccccc3Cl)CC2)cc1` has an activity change, negative = inhibition of -5.54%. With `Cc1cccc(-n2c(O)c(/C=N/N3CCOCC3)c(=O)[nH]c2=S)c1` the activity change, negative = inhibition was -42.1% (active). With `O=C(COC(=O)c1ccccc1)Nc1ccc(Cl)cc1C(=O)c1ccccc1` the activity change, negative = inhibition was -31.5% (active). With `Cc1cc(OCc2cc(C(=O)O)oc2C)c2c3c(c(=O)oc2c1)CCCC3` the activity change, negative = inhibition was 63%. In the case of `C/C(CCc1c[nH]c2ccccc12)=N\O`, the activity change, negative = inhibition was 1.61%. `C[C@]12CC[C@H](O)C[C@H]1CC[C@@H]1C2CC[C@]2(C)[C@@H](C3=CC(=O)OC3)[C@@H](O)C[C@]12O` (some centres not stated) gave an activity change, negative = inhibition of -17.2%. `O=C(Nc1ccc(Cl)cc1C(=O)c1ccccc1)c1cc(Cl)cc(Cl)c1` showed an activity change, negative = inhibition of 23.8%. With `COc1ccccc1N=Nc1c(O)[nH]c(=S)[nH]c1=O` the activity change, negative = inhibition was -9.34%. For `CC(C)CN1CCN(Cc2ccccc2C(F)(F)F)CC1CCO` (configuration not stated), the activity change, negative = inhibition was 0.591%. `COC(=O)C1=C(c2ccccc2OCc2ccccc2)C[C@@H]2CC[C@H]1N2C(=O)NCc1ccc(OC)cc1` was tested, and the activity change, negative = inhibition was -30.4% (active). `COC(=O)C1=C(c2cccc(OCc3ccccc3)c2)C[C@@H]2CC[C@H]1N2C(=O)NCc1ccc(Br)cc1` gave an activity change, negative = inhibition of -2.72%. For `Cc1cc(C(=O)OCC(=O)Nc2c(F)cccc2F)c(C)n1C1CC1`, the activity change, negative = inhibition was 2.31%. `COC(=O)C1=C(c2ccc(F)cc2OCc2ccccc2)C[C@@H]2CC[C@H]1N2C(=O)NCc1ccc(C(C)(C)C)cc1` showed an activity change, negative = inhibition of -11.5%. `CC(C)c1ccc(-n2c(O)c(/C=N/N3CCOCC3)c(=O)[nH]c2=S)cc1` was tested, and the activity change, negative = inhibition was 21.3%. With `COc1ccccc1N=C1SCCCN1C` the activity change, negative = inhibition was -10.1%. In the case of `c1cncc(CNCCc2c[nH]c3ccccc23)c1`, the activity change, negative = inhibition was -33.9% (active). In the case of `CC(C)Oc1cccc(C(=O)C2CCCN(C3CCOCC3)C2)c1` (configuration not stated), the activity change, negative = inhibition was -26.6%. `CC1=CC(=Cc2sc3ccccc3[n+]2C)C=C(C)O1` was tested, and the activity change, negative = inhibition was -35.2% (active). `COC(=O)C1=C(c2ccc(F)cc2OCc2ccccc2)C[C@@H]2CC[C@H]1N2C(=O)NCc1ccc(Cl)cc1` gave an activity change, negative = inhibition of 12.1%.
